Bioassay records (PubChem BioAssay)
Eya2 phos inh = Eya2 (human) phosphatase inhibition | O00167 | recombinant Eya2, OMFP fluorescence dephosphorylation (OMFP is methylfluorescein phosphate) | Potency, µM (titrated, usually from 76.9 µM), for the others: top-dose activity, negative = inhibition, most hits filed as inhibitors | 330,000 tested, 0.006% active; further: on the % scale 0 is the no-effect control and ±100 the full control effect
Target sequence (O00167 whole entry, looked up): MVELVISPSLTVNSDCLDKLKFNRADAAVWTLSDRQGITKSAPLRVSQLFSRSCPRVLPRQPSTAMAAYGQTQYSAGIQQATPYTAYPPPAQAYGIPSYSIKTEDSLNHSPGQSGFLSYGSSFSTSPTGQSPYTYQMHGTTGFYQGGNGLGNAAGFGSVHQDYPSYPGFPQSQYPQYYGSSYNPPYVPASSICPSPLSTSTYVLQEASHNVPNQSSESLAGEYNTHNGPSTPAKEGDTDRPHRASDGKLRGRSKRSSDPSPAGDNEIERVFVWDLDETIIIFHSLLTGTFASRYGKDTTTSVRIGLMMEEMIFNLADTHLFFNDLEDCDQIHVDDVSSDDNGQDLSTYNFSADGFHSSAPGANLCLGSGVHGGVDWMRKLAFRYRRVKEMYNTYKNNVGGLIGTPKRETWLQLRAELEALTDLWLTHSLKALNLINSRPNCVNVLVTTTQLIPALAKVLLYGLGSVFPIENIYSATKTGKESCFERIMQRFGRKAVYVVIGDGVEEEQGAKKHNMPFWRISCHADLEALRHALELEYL
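Eya2 protein (added as 0.2 uM solution) was preincubated with compound for 10 min at ambient temperature in 50 mM HEPES pH 7.5, 50 mM NaCl, 5 uM MgCl2, 0.05% BSA, 1 mM DTT. OMFP (added at 50 uM) then reacted 10 min; fluorescence read at 485/525 nm.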
USP2a block = blocks human ubiquitin-specific protease USP2a. Potency, µM (series often up to 38.3 µM), without a hit: at the highest dose activity change, negative = inhibition, actives largely listed as inhibitors. AID 463254. USP2 core, Ub-CHOP2 coupled fluorogenic reporter, 485/531. 330,000 tested, 0.01% active;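 further: plate controls were DMSO wells for no effect and full inhibition by NEM control for full effect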
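Deubiquitinase activity read as fluorescence (485/531 nm) after Ub-CHOP2 cleavage activates the enterokinase reporter on its substrate; USP2 core 10nM, Ub-CHOP2 and substrate 25nM each, 30min compound preincubation then 60min RT; data normalized to NEM, curves fitted.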
TSG101-PTAP inh = blocks PTAP/TSG101 interaction to inhibit HIV-1 budding; Potency, µM (doses to about 115 µM), without a hit: at the top dose activity change, negative = inhibition, hits mostly inhibitors; 340,000 tested, under 10 active; Fluorescence polarization, FITC-PTAP peptide / Tsg101 binding; active means well fitted inhibition curve with a large enough effect in the main read-out, with a control signal flat, not every such curve was filed as active; inconclusive means small, poorly fitted or top-dose-only effect, or effect the other way, or a change in a side signal; inactive means no such curve, though single readings can be large or run the other way; further: % of control where 0% means no effect
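Fluorescence anisotropy tracks displacement of a FITC-tagged PTAP peptide (50 nM) from the Tsg101 binding domain (10 uM), following a 20 min room-temperature incubation at pH 7.5.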
12-LOX inh = inhibitors of human 12S-lipoxygenase ALOX12 | 580,000 tested, 1.1% active | Potency, µM (top dose mostly 108 µM), inactives show top-dose activity change, negative = inhibition, hits mostly inhibitors | purified 12hLO, xylenol orange hydroperoxide absorbance; further: on the % scale 0 is the no-effect control and ±100 the full control effect
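Purified human 12hLO at 150 nM in 25 mM Hepes, 0.01% Triton X-100, pH 7.0, preincubated 15 min at room temperature with compound. Reaction started with 40 uM arachidonic acid, 30 min at room temperature. Hydroperoxide measured by Fe-xylenol orange, 573/405 nm absorbance ratio.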
Active calls of the source: *; u = inconclusive; x = no result given; ! = repeats disagree; [ ] = remark or other dose. In the library only some 1.1% were active in any assay of this set; here they are far more common. Unless noted, the call rests on the fitted dose curve; in most records, active means well fitted curve in the direction sought with a large enough effect; inconclusive means small, poorly fitted or top-dose-only effect, or another doubt; inactive means no such curve, though single readings can be large; an effect the other way counts as inactive or inconclusive. Potency means the concentration at half of the fitted maximal effect.

SMILES	Eya2 phos inh	USP2a block	TSG101-PTAP inh	12-LOX inh
COC(=O)CCC(=O)Nc1sc(Cc2ccccc2)c(C)c1C(N)=O	-4.6%	0.5%	-2.8%	20µM*
Cc1cccc(Nc2nc(-c3ccc(O)cc3O)cs2)n1	-21.4%	-16.6%	-1.3%	25.1µM*
COC(=O)C1=C(C)N(Cc2ccccc2)C(=S)N[C@H]1c1cccc(F)c1	-8.0%	3.2%	-6.8%	u
O=C(Nc1cnc(-c2ccccc2)nc1)C1CCCCC1	x	x	x	78.9%
O=c1cc(CN2CCCCC2)nc2nc(-c3ccccc3)[nH]n12	x	x	x	-29.4%
O=C(O)c1c(Cl)c(Cl)c(Cl)c(Cl)c1C(=O)N1CCOCC1	-23.0%	0.7%	-0.9%	11.2µM*
CCOC(=O)c1cc(-c2ccc(OC)cc2)nc2c1c(C)nn2CCC(N)=S	-7.5%	-1.8%	0.7%	39.8µM*
CC[C@@H](C)[C@H]1O[C@]2(CC[C@@H]1C)C[C@@H]1C[C@@H](C/C=C(\C)[C@@H](O[C@@H]3C[C@H](OC)[C@H](O[C@H]4C[C@H](OC)[C@@H](O)[C@H](C)O4)[C@H](C)O3)[C@@H](C)/C=C/C=C3\CO[C@@H]4[C@@H](O)C(C)=C[C@@H](C(=O)O1)[C@]34O)O2	x	x	x	0.0%
CCCCn1c(N)c(N(CC)C(=O)Cn2c(CC)nc3ccccc32)c(=O)[nH]c1=O	x	x	x	25.1µM*
COc1cc(/C=C2\C(=N)N3N=C(S(C)(=O)=O)SC3=NC2=O)ccc1OS(=O)(=O)c1ccc(C)cc1	8.2%	0.5%	-7.1%	44.7µM*
COc1ccc(C(=O)N2CC(Oc3ccccc3-c3nc(-c4ccccc4)no3)C2)cc1	x	x	x	3.0%
NCc1ccccc1-c1cnc2ccccc2c1	x	x	x	-18.9%[12.5 µM]
CCOC(=O)C1(C)/C(=N/Nc2cccc(Cl)c2)C(=O)C(=O)N1c1ccccc1 (stereo unspecified)	-10.5%	2.6%	2.5%	22.4µM*
S=C(NCCc1ccccc1)NCCc1ccccc1	-4.5%	-0.2%	-0.3%	50.1µM*
c1cc(-c2noc([C@@H]3Cc4nc[nH]c4CN3CC3CCCCC3)n2)ccn1	x	x	x	107.1%[176 µM]
COc1ccc(Sc2ccc(/C=C3\C(=O)NN(c4ccccc4)C3=O)o2)cc1	-6.4%	-3.1%	-1.0%	28.2µM*
C/C(=N/NC(=S)Nc1cccc(C)c1)c1cccc([N+](=O)[O-])c1	-10.1%	-8.6%	-2.5%	39.8µM*
Cc1ccc(-c2cnc(CCC(=O)Nc3nc(C)cs3)o2)cc1	x	x	x	-18.4%
CCOC(=O)c1sc2nc(CSc3ccccc3)nc(N3CCCN(C)CC3)c2c1C	-11.2%	-8.1%	-2.5%	5.62µM*
Oc1c(I)cc(Cl)c2cccnc12	-2.1%	0.5%	-12.5%	11.2µM*
CNC(=O)[C@H]1C[C@H](Oc2cccnc2)CN1S(=O)(=O)Cc1ccccc1F	x	x	x	39.9%
CC(C)c1ccc(CC(=O)N2CCCc3ncc(C(=O)NCC4CCCO4)cc32)cc1 (stereo unspecified)	x	x	x	59.9%[176 µM]
Cc1cc2c(cc1C)C(c1cc3c(cc1Br)OCO3)CC(=O)N2 (stereo unspecified)	x	x	x	-65.9%
CC(OC(=O)c1cccs1)C(=O)NCCc1ccccc1 (stereo unspecified)	-1.3%	2.3%	-4.0%	-16.0%
COc1cc(/C=C(\C#N)c2nc3ccc(C)cc3[nH]2)cc([N+](=O)[O-])c1O	4.2%	-0.3%	-8.6%	44.7µM*
SMILES	Eya2 phos inh	USP2a block	TSG101-PTAP inh	12-LOX inh
CC(=O)Nc1cc(-c2ccccc2N(C)C)cn2c(-c3ccccc3)cnc12	x	x	x	44.7µM*
CCN(CC)CCn1c2ccccc2c2n[nH]c(=S)nc21	5.6%	-0.5%	2.8%	31.6µM*
Cc1ccc(NC(=S)NCCC(c2ccccc2)c2ccccc2)c(C)c1	2.5%	0.2%	-1.9%	u
Cc1cc(Br)cc2c1NC(=O)C2(c1c(C)n(C)n(-c2ccccc2)c1=O)c1c(C)n(C)n(-c2ccccc2)c1=O	-4.7%	0.9%	-5.6%	3.0%
CCOC(=O)CNC(=O)N1CCC(N2C(=O)C3(CCCCC3)C2c2ccncc2)CC1 (stereo unspecified)	x	x	x	29.2%
COCCCN1C(=O)C(=O)/C(=C(/O)c2ccc(S(=O)(=O)N3CCCCC3)cc2)C1c1ccc(O)c(OC)c1 (stereo unspecified)	4.2%	3.9%	-3.5%	u
CN(c1ccc(F)cc1)S(=O)(=O)c1ccc(Cl)c(C(=O)NCC(c2ccco2)N2CCCCC2)c1 (stereo unspecified)	-1.2%	2.6%	-4.3%	0.794µM*
O=C1OC(CN(Cc2ccccc2)Cc2ccccc2)CN1N=Cc1ccc([N+](=O)[O-])o1 (stereo unspecified)	x	x	-5.5%	12.6µM*
COc1ccccc1Nc1ncc2c(n1)CN(C(=O)c1ccc(Oc3ccccc3)cc1)CCN2	x	x	x	0.0%
Cc1cccc(C(=O)NC(=S)Nc2ccc(Cc3ccncc3)cc2)c1	-10.4%	-0.2%	-5.9%	44.7µM*
O=C(NN1C(=O)c2cc(Br)ccc2NC1c1cc(Br)cc(Br)c1O)c1ccncc1 (stereo unspecified)	7.4%	-0.4%	-1.4%	50.1µM*
Cc1[nH]n(C(N)=S)c(=O)c1C(c1ccccc1)C(C#N)C#N (stereo unspecified)	5.5%	-0.4%	-6.5%	u
O=C1CC(c2ccccc2O)Cc2nc(N3CCN(c4ccccc4)CC3)ncc21 (stereo unspecified)	x	x	x	-61.7%
C/C(=N\NC(=S)Nc1cccc(C)c1)c1cc2ccccc2o1	-1.5%	2.1%	-3.2%	35.5µM*
Cc1cc2oc(C(=O)Nc3ccc4c(c3)N(C)C(=O)CO4)c(C)c2cc1C	x	x	x	25.3%
COc1ccc(S(=O)(=O)N2CCCCC2)cc1NC(=S)Nc1ccccc1	-3.4%	1.6%	-0.9%	-28.3%
COC(=O)C1=C(C)N(Cc2ccccc2)C(=S)NC1c1cccc(Br)c1 (stereo unspecified)	x	x	x	39.8µM*
CCCc1cc(C(N)=O)c(NC(=O)c2ccoc2C)s1	-19.8%	3.2%	0.0%	31.6µM*
COC(=O)[C@]12CCCCC=C1N(CCC1=CCCCC1)C(=O)[C@H](CC(=O)NCc1ccc(C)o1)C2	x	x	x	-67.0%
Cc1ccc(Cc2c(-c3ccc(Br)cc3)nc3ccc(Cl)cn23)cc1	x	x	x	35.5µM*
CCn1c(SCC(=O)c2ccc(Cl)s2)nnc1-c1ccccc1	x	x	x	-6.8%
Cc1ccc(C)n1C1C(=O)N(C)c2ccccc21 (stereo unspecified)	x	x	x	-69.4%
CC(C)c1ccc(/C=C(\C#N)C(=O)NC2CC2)cc1	x	x	x	9.2%
CC(C)C[C@@H]1N[C@H](C(=O)NCCOc2ccccc2)Cc2cn(C)c3cccc1c23	x	x	x	34.6%[176 µM]
CCCC(=O)NC(c1ccco1)c1cc([N+](=O)[O-])c2cccnc2c1O (stereo unspecified)	5.3%	-1.7%	-1.2%	-4.0%
SMILES	Eya2 phos inh	USP2a block	TSG101-PTAP inh	12-LOX inh
CCOC(=O)C1(Cc2cccc(OC)c2)CCCN(Cc2cccc(C)n2)C1 (stereo unspecified)	x	x	x	65.9%
CN(C)CC1CCC/C(=C/c2ccc(Cl)cc2)C1=O (stereo unspecified)	x	x	0.1%	35.5µM*
c1ccc(CNc2ncncc2-c2ccc3c(c2)OCO3)cc1	x	x	x	25.1µM*
Cc1ccc2nc(N3C(=O)C(O)=C(C(=O)c4ccco4)C3c3ccc(O)cc3)sc2c1 (stereo unspecified)	-9.9%	-4.3%	x	22.4µM*!
CC(C)CNC(=O)C(=O)Nc1ccc2cc[nH]c2c1	x	x	x	35.5µM*
S=C(NCCNc1c(Cl)c(Cl)c(Cl)c(Cl)c1Cl)Nc1ccccc1	x	x	x	12.6µM*
Cc1c(O)ccc2c(=O)c(-c3cnn(-c4ccccc4)c3)c(C(F)(F)F)oc12	x	x	x	-31.2%
